Results as given in PubChem BioAssay (Tox21).
Active and inactive are the calls of the source. Unless noted, the call rests on the fitted dose curve; in most records, active means well fitted curve in the direction sought with a large enough effect in the repeat runs; inconclusive means weak or mixed curves; inactive means no such curve, though single readings can be large; an effect the other way counts as inactive or inconclusive.

Key:
[1] = molecular target: Acetylcholinesterase (Homo sapiens) (UniProt P22303); experiment: Acetylcholinesterase (AChE) small molecule antagonists: enzyme-based qHTS assay with human liver microsomes (AID 1347399; calls by dose curve; further: nearly all actives have a fitted effect of over 60% in size); conditions: Potency: qHTS inhibition; outcome: qHTS inhibition
Sequence of Acetylcholinesterase (Homo sapiens) (P22303 whole entry, looked up): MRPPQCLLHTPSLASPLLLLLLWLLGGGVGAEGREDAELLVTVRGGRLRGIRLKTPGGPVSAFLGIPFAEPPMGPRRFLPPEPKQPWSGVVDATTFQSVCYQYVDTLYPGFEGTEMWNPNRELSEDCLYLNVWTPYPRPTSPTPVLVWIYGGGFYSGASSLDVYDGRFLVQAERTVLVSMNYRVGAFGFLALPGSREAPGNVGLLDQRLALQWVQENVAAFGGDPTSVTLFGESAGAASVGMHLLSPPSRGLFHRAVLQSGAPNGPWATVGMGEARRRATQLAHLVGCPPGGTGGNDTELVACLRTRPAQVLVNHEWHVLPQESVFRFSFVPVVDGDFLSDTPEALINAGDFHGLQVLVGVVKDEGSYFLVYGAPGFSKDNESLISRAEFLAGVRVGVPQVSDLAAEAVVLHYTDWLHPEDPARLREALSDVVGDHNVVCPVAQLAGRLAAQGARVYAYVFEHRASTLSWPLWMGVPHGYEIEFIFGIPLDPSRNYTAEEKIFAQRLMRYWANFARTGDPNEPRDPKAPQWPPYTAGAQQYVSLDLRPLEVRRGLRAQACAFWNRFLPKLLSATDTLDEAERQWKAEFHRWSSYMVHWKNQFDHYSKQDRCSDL
Method in brief: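 Recombinant human AChE (50 mU/mL in the enzyme mix) and human liver microsomes (0.25 mg/mL final) were preincubated with compound and NADPH (0.25 mg/mL final) for 30 min at 37 C. Acetylthiocholine/DTNB was then added; thiocholine was read colorimetrically after 10 min at room temperature.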

[2] = molecular target: Acetylcholinesterase (Homo sapiens) (UniProt P22303); experiment: Acetylcholinesterase (AChE) small molecule antagonists: fluorescence cell-based qHTS assay (AID 1347398; calls by dose curve; further: nearly all actives have a fitted effect of over 50% in size; further: potency means the concentration at half of the fitted maximal effect); conditions: Potency: AChE activity; outcome: AChE activity
Method in brief: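 Cellular AChE inhibition: SH-SY5Y cells treated with test chemical for 30 min at 37 C, then acetylthiocholine hydrolysis followed over 40 min at room temperature via thiocholine-reactive Thiolite Green fluorescence (490/520 nm).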

[3] = qHTS assay for small molecules that induce genotoxicity in human embryonic kidney cells expressing luciferase-tagged ATAD5 (AID 651632); further: nearly all actives have a fitted effect of over 15% in size
Method in brief: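 A rise in luciferase signal from ATAD5-tagged HEK293T cells marks genetic stress. Cells were exposed to compounds for 16 hr at 37C, 5% CO2, then luciferase was quantified after a 30 min room-temperature incubation with Amplite.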

[4] = qHTS assay for small molecules that induce genotoxicity in human embryonic kidney cells expressing luciferase-tagged ATAD5 - cell viability (AID 651634; calls by dose curve; further: nearly all actives have a fitted effect of over 25% in size)
Method in brief: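 Cytotoxicity counter-readout: after 15.5 hr compound treatment at 37C, live-cell protease activity in ATAD5-luciferase HEK293T cells measured by CellTiter-Fluor fluorescence, 30 min development at 37C.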

[5] = qHTS assay to test for compound auto fluorescence at 590 nm (red) in HepG2 cells (AID 720674)
Method in brief: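 Compound auto-fluorescence is scored relative to Rose Bengal sodium, measured at 540/590 nm in live HepG2 cultures after 1 hr compound contact (37 C, 5% CO2).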

[6] = qHTS assay to test for compound auto fluorescence at 590 nm (red) in HEK293 cells (AID 720679)
Method in brief: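 Intensity at 540nm excitation and 590nm emission is reported as Rose Bengal sodium-equivalent autofluorescence. Measurements followed overnight exposure (37C, 5% CO2) of HEK293 cells, 2,000 per well, to 23 nL compound.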

[7] = qHTS assay to test for compound auto fluorescence at 460 nm (blue) in HEK293 cell free culture (AID 720681)
Method in brief: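 Test compounds were pinned into cell-free culture medium (DMEM with 10% FBS) and fluorescence was read directly at Ex/Em 405/460 nm. Signals were expressed as fluorescence equivalents of triamterene, with DMSO vehicle as control.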

[8] = qHTS assay to test for compound auto fluorescence at 535 nm (green) in HEK293 cell free culture (AID 720682)
Method in brief: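 Green-channel intensity (Ex/Em 485/535 nm) was recorded from compound-treated wells containing only DMEM with 10% FBS. Fluorescein provided the equivalency standard.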

[9] = qHTS assay to test for compound auto fluorescence at 590 nm (red) in HEK293 cell free culture (AID 720683)
Method in brief: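 Tox21 10K library compounds were pinned into cell-free DMEM with 10% FBS and fluorescence was read at excitation 540 nm. Activity is expressed as Rose Bengal sodium equivalency.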

[10] = qHTS assay to test for compound auto fluorescence at 590 nm (red) in HepG2 cell free culture (AID 720684)
Method in brief: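 Readout: intrinsic compound fluorescence at 590 nm emission after 540 nm excitation, scaled to Rose Bengal sodium. Matrix was cell-free MEM with 10% FBS; DMSO vehicle wells served as control.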

[11] = qHTS assay to test for compound auto fluorescence at 535 nm (green) in HepG2 cell free culture (AID 720686)
[12] = qHTS assay to test for compound auto fluorescence at 460 nm (blue) in HepG2 cells (AID 720687)
Method in brief: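 Cells (2,000/well in MEM with 10% FBS) attached overnight at 37 C, then were exposed to compound or DMSO for 1 hr at 37 C, 5% CO2. Fluorescence read at Ex/Em 405/460 nm, expressed as triamterene-equivalent signal.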

[13] = molecular target: Glucocorticoid receptor (Homo sapiens) (UniProt P04150); experiment: qHTS assay to identify small molecule agonists of the glucocorticoid receptor (GR) signaling pathway (AID 720691; active means well fitted activation curve with a large enough effect in the signal ratio in the repeat runs, not every such curve was filed as active; inconclusive means weak or mixed curves, or effect the other way; inactive means no such curve, though single readings can be large or run the other way; the % refers to the signal ratio)
Sequence of Glucocorticoid receptor (Homo sapiens) (P04150 whole entry, looked up): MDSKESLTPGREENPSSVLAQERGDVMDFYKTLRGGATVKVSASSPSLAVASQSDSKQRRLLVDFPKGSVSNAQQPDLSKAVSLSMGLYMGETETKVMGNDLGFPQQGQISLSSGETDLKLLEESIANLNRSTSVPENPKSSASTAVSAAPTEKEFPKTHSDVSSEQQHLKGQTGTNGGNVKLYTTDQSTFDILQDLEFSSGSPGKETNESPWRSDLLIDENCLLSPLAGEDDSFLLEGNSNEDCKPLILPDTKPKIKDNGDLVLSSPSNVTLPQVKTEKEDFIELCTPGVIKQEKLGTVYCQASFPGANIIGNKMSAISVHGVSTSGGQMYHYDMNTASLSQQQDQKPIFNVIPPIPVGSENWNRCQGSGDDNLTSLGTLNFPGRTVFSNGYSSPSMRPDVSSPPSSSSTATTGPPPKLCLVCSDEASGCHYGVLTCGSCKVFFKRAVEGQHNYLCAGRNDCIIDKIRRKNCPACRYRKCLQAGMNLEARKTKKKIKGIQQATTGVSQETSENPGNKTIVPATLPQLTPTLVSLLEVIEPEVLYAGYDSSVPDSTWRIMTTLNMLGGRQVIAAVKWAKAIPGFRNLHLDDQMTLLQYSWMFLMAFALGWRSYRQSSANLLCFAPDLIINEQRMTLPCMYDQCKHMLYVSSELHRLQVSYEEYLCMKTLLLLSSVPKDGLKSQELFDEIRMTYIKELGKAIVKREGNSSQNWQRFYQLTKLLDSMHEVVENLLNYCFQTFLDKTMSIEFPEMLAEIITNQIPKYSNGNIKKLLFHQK
Method in brief: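 Agonist-mode qHTS in HeLa cells stably expressing a glucocorticoid-response-element beta-lactamase reporter. Fluorescence intensity read with FRET substrate (2 h, room temperature) after 18 h compound treatment at 37 C.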

[14] = molecular target: Glucocorticoid receptor (Homo sapiens) (UniProt P04150); experiment: qHTS assay to identify small molecule antagonists of the glucocorticoid receptor (GR) signaling pathway (AID 720692; active means well fitted inhibition curve with a large enough effect in the signal ratio in the repeat runs, not every such curve was filed as active; inconclusive means weak or mixed curves, or effect the other way; inactive means no such curve, though single readings can be large or run the other way; the % refers to the signal ratio; further: potency means the concentration at half of the fitted maximal effect)
Method in brief: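 Inhibition of dexamethasone-driven (5 nM final) beta-lactamase expression was measured in GRE-reporter HeLa cells over 18 h at 37C. Fluorescence was read after 2 h with the B/G FRET substrate at room temperature.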

[15] = qHTS assay for identifying genotoxic compounds that show differential cytotoxicity against isogenic chicken DT40 cell lines with known DNA damage response pathways - wild type cell line (AID 743012); further: potency means the concentration at half of the fitted maximal effect; nearly all actives have a fitted effect of over 60% in size
Method in brief: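 Viability by ATP luminescence (CellTiter-Glo, 30 min RT) after 40 h compound treatment at 37 C/5% CO2, using 300 parental DNA repair-proficient DT40 cells per well.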

[16] = qHTS assay for identifying genotoxic compounds that show differential cytotoxicity against isogenic chicken DT40 cell lines with known DNA damage response pathways - Rev3 mutant cell line (AID 743014); further: potency means the concentration at half of the fitted maximal effect; nearly all actives have a fitted effect of over 55% in size
[17] = qHTS assay for identifying genotoxic compounds that show differential cytotoxicity against isogenic chicken DT40 cell lines with known DNA damage response pathways - Rad54/Ku70 mutant cell line (AID 743015); further: potency means the concentration at half of the fitted maximal effect; nearly all actives have a fitted effect of over 60% in size
[18] = qHTS assay to identify small molecule antagonists of the androgen receptor (AR) signaling pathway - cell viability counter screen (AID 743033; further: nearly all actives have a fitted effect of over 45% in size)
[19] = qHTS assay to identify small molecule antagonists of the androgen receptor (AR) signaling pathway using the MDA cell line - cell viability counter screen (AID 743041; further: nearly all actives have a fitted effect of over 45% in size)
Method in brief: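 qHTS viability read-out; MDA-kb2 AR-luc; R1881-stimulated; 16 h exposure at 37C, 0% CO2; CellTiter-Fluor, 30 min; fluorescence intensity.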

[20] = qHTS assay to identify small molecule antagonists of the thyroid receptor (TR) signaling pathway - cell viability counter screen (AID 743064); further: nearly all actives have a fitted effect of over 50% in size
Method in brief: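 In rat pituitary GH3.TRE-Luc reporter cells co-exposed to compound and 1 nM T3 for 23.5 h, cytotoxicity was assessed with CellTiter-Fluor in the same wells, read by fluorescence.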

[21] = test system: thyroid hormone receptor (rat, GH3 cells); experiment: qHTS assay to identify small molecule agonists of the thyroid receptor (TR) signaling pathway (AID 743066; calls by dose curve)
[22] = qHTS assay to identify small molecule antagonists of the estrogen receptor alpha (ER-alpha) signaling pathway - cell viability counter screen (AID 743074; calls by dose curve;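 further: HEK293 cells carrying ER-alpha-UAS-bla reporter stimulated with 17beta-estradiol; nearly all actives have a fitted effect of over 45% in size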)
[23] = molecular target: Estrogen receptor (Homo sapiens) (UniProt P03372); experiment: qHTS assay to identify small molecule agonists of the estrogen receptor alpha (ER-alpha) signaling pathway (AID 743075; calls by dose curve;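 further: HEK293 GripTite cells with ER-alpha and UAS-driven beta-lactamase reporter; potency means the concentration at half of the fitted maximal effect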)
Sequence of Estrogen receptor (Homo sapiens) (P03372 whole entry, looked up): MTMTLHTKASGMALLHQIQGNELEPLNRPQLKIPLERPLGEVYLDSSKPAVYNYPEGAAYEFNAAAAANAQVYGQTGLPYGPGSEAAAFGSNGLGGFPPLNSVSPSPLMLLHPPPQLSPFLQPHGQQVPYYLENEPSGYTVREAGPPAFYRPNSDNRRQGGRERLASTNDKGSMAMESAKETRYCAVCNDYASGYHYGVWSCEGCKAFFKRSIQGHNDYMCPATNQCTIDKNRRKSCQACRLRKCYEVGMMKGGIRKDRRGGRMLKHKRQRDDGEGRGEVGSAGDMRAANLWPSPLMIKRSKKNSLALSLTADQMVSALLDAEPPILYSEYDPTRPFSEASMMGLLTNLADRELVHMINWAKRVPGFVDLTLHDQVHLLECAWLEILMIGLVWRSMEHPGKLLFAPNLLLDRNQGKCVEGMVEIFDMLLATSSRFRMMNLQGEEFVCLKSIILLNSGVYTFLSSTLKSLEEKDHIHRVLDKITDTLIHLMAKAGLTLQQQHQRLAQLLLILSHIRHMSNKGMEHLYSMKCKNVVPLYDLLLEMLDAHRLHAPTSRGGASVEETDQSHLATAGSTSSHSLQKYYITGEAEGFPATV

[24] = molecular target: Estrogen receptor (Homo sapiens) (UniProt P03372); experiment: qHTS assay to identify small molecule agonists of the estrogen receptor alpha (ER-alpha) signaling pathway using the BG1 cell line (AID 743079); further: potency means the concentration at half of the fitted maximal effect; nearly all actives have a fitted effect of over 20% in size
[25] = qHTS assay to identify small molecule antagonists of the estrogen receptor alpha (ER-alpha) signaling pathway using the BG1 cell line - cell viability counter screen (AID 743081);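 further: compound given together with 17beta-estradiol as the ER stimulus; series mostly up to about 70 µM; nearly all actives have a fitted effect of over 45% in size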
[26] = molecular target: Aromatase (Homo sapiens) (UniProt P11511); experiment: qHTS assay to identify aromatase inhibitors (AID 743083); further: series mostly up to about 70 µM; nearly all actives have a fitted effect of over 55% in size
Sequence of Aromatase (Homo sapiens) (P11511 whole entry, looked up): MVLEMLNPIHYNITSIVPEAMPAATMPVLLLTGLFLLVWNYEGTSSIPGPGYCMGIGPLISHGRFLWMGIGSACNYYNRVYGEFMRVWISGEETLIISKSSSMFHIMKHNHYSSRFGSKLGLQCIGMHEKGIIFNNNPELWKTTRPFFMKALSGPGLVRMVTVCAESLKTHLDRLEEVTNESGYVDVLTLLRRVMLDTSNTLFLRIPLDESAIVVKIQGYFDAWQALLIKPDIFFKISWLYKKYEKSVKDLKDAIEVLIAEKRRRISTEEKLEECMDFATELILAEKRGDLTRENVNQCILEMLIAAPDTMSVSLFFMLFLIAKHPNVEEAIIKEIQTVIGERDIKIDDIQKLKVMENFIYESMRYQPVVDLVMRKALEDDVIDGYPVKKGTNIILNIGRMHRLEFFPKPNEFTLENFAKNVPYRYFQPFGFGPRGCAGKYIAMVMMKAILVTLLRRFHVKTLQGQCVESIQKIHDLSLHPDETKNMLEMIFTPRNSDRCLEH

[27] = qHTS assay to identify aromatase inhibitors - cell viability counter screen (AID 743084);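 further: cells stimulated with testosterone during compound exposure; nearly all actives have a fitted effect of over 55% in size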
[28] = molecular target: Aryl hydrocarbon receptor (Homo sapiens) (UniProt P35869); experiment: qHTS assay to identify small molecule that activate the aryl hydrocarbon receptor (AhR) signaling pathway (AID 743085);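 further: HG2L7.5c1 human HepG2 liver cells with stably integrated DRE-driven firefly reporter; series mostly up to about 70 µM; nearly all actives have a fitted effect of over 15% in size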
Sequence of Aryl hydrocarbon receptor (Homo sapiens) (P35869 whole entry, looked up): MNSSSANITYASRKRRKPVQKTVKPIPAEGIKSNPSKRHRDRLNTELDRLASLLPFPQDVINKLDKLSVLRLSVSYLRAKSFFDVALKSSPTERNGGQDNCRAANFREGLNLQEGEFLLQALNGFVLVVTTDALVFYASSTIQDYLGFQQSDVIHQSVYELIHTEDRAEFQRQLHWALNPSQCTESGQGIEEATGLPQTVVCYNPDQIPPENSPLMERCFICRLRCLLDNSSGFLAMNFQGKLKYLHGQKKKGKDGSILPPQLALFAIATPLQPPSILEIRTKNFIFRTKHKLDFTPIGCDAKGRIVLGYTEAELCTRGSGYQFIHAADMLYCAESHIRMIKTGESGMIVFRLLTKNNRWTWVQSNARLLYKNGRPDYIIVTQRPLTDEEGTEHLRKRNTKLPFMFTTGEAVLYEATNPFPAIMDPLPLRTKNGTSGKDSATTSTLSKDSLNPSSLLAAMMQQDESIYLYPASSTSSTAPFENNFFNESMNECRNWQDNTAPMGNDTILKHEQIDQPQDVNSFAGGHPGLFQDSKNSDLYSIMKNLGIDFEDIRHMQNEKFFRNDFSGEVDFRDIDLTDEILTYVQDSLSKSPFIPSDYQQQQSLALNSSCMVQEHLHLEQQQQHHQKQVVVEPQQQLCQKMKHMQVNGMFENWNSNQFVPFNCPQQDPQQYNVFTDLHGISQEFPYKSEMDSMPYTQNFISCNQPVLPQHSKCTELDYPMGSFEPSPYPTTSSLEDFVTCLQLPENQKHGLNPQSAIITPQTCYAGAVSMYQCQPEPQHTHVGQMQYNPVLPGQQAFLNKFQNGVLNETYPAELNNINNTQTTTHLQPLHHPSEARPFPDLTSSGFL
Method in brief: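 AhR agonist activity is inferred from enhanced light output of a DRE-controlled firefly luciferase reporter in HepG2 cells, measured with ONE-Glo following 24 h treatment at 37C.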

[29] = qHTS assay to identify small molecule that activate the aryl hydrocarbon receptor (AhR) signaling pathway - cell viability counter screen (AID 743086)
Method in brief: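 HepG2-AhR-luc (HG2L7.5c1) cells, 4000/well, were preincubated 5 h at 37C, exposed to compound in qHTS format for 24 hr at 37C, then given CellTiter-Fluor for 30 min; viability was read as fluorescence in the reporter wells.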

[30] = molecular target: Peroxisome proliferator-activated receptor gamma (Homo sapiens) (UniProt P37231); experiment: qHTS assay to identify small molecule agonists of the peroxisome proliferator-activated receptor gamma (PPARg) signaling pathway (AID 743094; active means well fitted activation curve with a large enough effect in the signal ratio in the repeat runs, not every such curve was filed as active; inconclusive means weak or mixed curves, or effect the other way; inactive means no such curve, though single readings can be large or run the other way; the % refers to the signal ratio)
Sequence of Peroxisome proliferator-activated receptor gamma (Homo sapiens) (P37231 whole entry, looked up): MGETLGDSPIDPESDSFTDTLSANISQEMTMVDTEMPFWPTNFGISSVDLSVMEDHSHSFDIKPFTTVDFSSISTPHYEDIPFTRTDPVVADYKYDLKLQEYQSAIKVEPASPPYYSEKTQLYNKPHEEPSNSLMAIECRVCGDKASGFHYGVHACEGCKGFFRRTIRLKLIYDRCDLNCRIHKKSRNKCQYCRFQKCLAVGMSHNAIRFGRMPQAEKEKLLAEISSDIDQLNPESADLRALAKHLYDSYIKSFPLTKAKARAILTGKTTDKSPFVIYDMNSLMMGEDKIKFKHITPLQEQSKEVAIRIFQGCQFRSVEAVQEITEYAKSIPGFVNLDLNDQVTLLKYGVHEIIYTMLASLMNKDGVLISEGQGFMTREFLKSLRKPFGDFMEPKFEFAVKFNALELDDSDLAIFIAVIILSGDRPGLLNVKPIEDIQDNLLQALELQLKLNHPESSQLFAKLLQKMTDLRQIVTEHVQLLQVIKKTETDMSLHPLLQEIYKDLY
Method in brief: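 Agonist activity was taken from a beta-lactamase reporter (FRET substrate, 1 h at room temperature) in HEK293H cells carrying a PPARg UAS-bla construct. Compounds in DMSO were incubated 17 h at 37C after a 5 h cell pre-incubation.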

[31] = qHTS assay for small molecule agonists of the p53 signaling pathway - cell viability (AID 651633; calls by dose curve;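 further: p53RE-bla HCT reporter cells with a stable beta-lactamase p53 reporter; series mostly up to about 83 µM; nearly all actives have a fitted effect of over 30% in size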)
Method in brief: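 p53RE-bla cells, seeded at 4,000 per well and rested 5 h at 37 C/5% CO2, received compounds in DMSO for 16 h at 37 C. CellTiter-Glo was then added, and luminescence was read after 30 min at room temperature to gauge cytotoxicity.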

[32] = qHTS assay for small molecule disruptors of the mitochondrial membrane potential - cell viability (AID 720634; calls by dose curve;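 further: human HepG2 liver cancer cells; series mostly up to about 83 µM; nearly all actives have a fitted effect of over 20% in size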)
Method in brief: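 Cytotoxicity was quantified from ATP content by CellTiter-Glo luminescence in the same wells as the MMP dye read-out. HepG2 (2,000 cells/well) were plated overnight and exposed to compounds for 1 hr at 37 C.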

[33] = qHTS assay for small molecule disruptors of the mitochondrial membrane potential (AID 720635)
Method in brief: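 HepG2 cells (2,000/well) attached overnight at 37C, then took compound for 1 hr at 37C, 5% CO2. Mito-MPS dye was added for 30 min; fluorescence was read at 490/535 nm (monomers) and 540/590 nm (aggregates).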

[34] = qHTS assay to identify small molecule antagonists of the glucocorticoid receptor (GR) signaling pathway - cell viability counter screen (AID 720693); further: nearly all actives have a fitted effect of over 55% in size
[35] = qHTS assay to identify small molecule antagonists of the thyroid receptor (TR) signaling pathway (AID 743065)
Method in brief: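 GH3.TRE-Luc rat pituitary cells carrying two TR response elements driving luciferase were plated for 4 h, given compound plus 1 nM T3 (final), and incubated 23.5 h at 37 C. ONE-Glo luminescence measured reporter inhibition; CellTiter-Fluor fluorescence tracked cytotoxicity.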

Measured: Potency

O=C(OCC(O)CO)c1ccccc1Nc1ccnc2cc(Cl)ccc12 (configuration not stated)
inactive: [1]

Cc1ccc(CCn2c3c(c4cc(Cl)ccc42)CN(C)CC3)cn1
inactive: [1]
active: [2] 19.5 µM

CCN(CC)CCNC(=O)c1cc(Br)c(N)cc1OC
inactive: [1]

C[C@]12CC[C@H]3[C@@H](CCC4=CC(=O)CC[C@@]43C)[C@@H]1CC[C@@H]2OC(=O)CCc1ccccc1
active: [14] 6.16 µM | [15] 5.45 µM | [16] 8.63 µM | [17] 8.63 µM | [23] 3.89 µM [inconclusive] | [24] 0.0306 µM
not listed: [1] | [2] | [31] | [32] | [33] | [34] | [35]
inactive: all other assays above

CCN(CC)CCNC(=O)c1cc(Cl)c(N)cc1OC
inactive: [1]

CN1CCN=C(c2ccccc2)c2cc(Cl)ccc21
not listed: [1] | [2] | [14] | [15] | [16] | [17] | [22] | [23] | [24] | [28]
inactive: all other assays above

C1CCc2nnnn2CC1
inactive: [26] | [28]

Nc1cc(Cl)c(O)c(Cl)c1
inactive: [2] | [1]
